# Test results as given in article PMC11006913.
# Residue numbers refer to the chain shown, from its start.
# Key:
# Assay in all cases: PBM; 200 nM protein, PBS
# Settings in all cases: dsDNA, one strand shown
# SIX6 [1] = target: T1, SIX6 (Homo sapiens, UniProt O95475 114-200, L167I)
# T1 sequence: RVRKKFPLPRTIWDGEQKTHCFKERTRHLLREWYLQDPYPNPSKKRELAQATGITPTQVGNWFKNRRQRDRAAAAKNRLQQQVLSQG
# SIX6 [2] = target: T2, SIX6 (Homo sapiens, UniProt O95475 114-200, L143V)
# T2 sequence: T1 sequence with L30V, I54L
# SIX6 [3] = target: T3, SIX6 (Homo sapiens, UniProt O95475 114-200, H141N)
# T3 sequence: T1 sequence with H28N, I54L
# SIX6 [4] = target: T4, SIX6 (Homo sapiens, UniProt O95475 114-200, T165P)
# T4 sequence: T1 sequence with T52P, I54L
# SIX6 [5] = target: T5, SIX6 (Homo sapiens, UniProt O95475 114-200, L167M)
# T5 sequence: T1 sequence with I54M
# SIX6 [6] = target: T6, SIX6 (Homo sapiens, UniProt O95475 114-200, L143M)
# T6 sequence: T1 sequence with L30M, I54L
# SIX6 [7] = target: T7, SIX6 (Homo sapiens, UniProt O95475 114-200, L143I)
# T7 sequence: T1 sequence with L30I, I54L
# SIX6 [8] = target: T8, SIX6 (Homo sapiens, UniProt O95475 114-200, T165G)
# T8 sequence: T1 sequence with T52G, I54L
# SIX6 [9] = target: T9, SIX6 (Homo sapiens, UniProt O95475 114-200, T139Q)
# T9 sequence: T1 sequence with T26Q, I54L
# SIX6 [10] = target: T10, SIX6 (Homo sapiens, UniProt O95475 114-200, T165A)
# T10 sequence: T1 sequence with T52A, I54L
# SIX6 [11] = target: T11, SIX6 (Homo sapiens, UniProt O95475 114-200, L167V)
# T11 sequence: T1 sequence with I54V
# SIX6 [12] = target: T12, SIX6 (Homo sapiens, UniProt O95475 114-200)
# T12 sequence: T1 sequence with I54L
# SIX6 [13] = target: T13, SIX6 (Homo sapiens, UniProt O95475 114-200, T165I)
# T13 sequence: T1 sequence with T52I, I54L
Sequence,binding signal (SIX6 [1]),binding signal (SIX6 [2]),binding signal (SIX6 [3]),binding signal (SIX6 [4]),binding signal (SIX6 [5]),binding signal (SIX6 [6]),binding signal (SIX6 [7]),binding signal (SIX6 [8]),binding signal (SIX6 [9]),binding signal (SIX6 [10]),binding signal (SIX6 [11]),binding signal (SIX6 [12]),binding signal (SIX6 [13])
AAGTATCA,"11.3 upbm affinity estimate (log intensity, higher = more binding, comparable within an allelic series)","10.3 upbm affinity estimate (log intensity, higher = more binding, comparable within an allelic series)","11.2 upbm affinity estimate (log intensity, higher = more binding, comparable within an allelic series)","9.85 upbm affinity estimate (log intensity, higher = more binding, comparable within an allelic series)","10.6 upbm affinity estimate (log intensity, higher = more binding, comparable within an allelic series)","11 upbm affinity estimate (log intensity, higher = more binding, comparable within an allelic series)","10.3 upbm affinity estimate (log intensity, higher = more binding, comparable within an allelic series)","11.2 upbm affinity estimate (log intensity, higher = more binding, comparable within an allelic series)","11.1 upbm affinity estimate (log intensity, higher = more binding, comparable within an allelic series)","11.2 upbm affinity estimate (log intensity, higher = more binding, comparable within an allelic series)","11 upbm affinity estimate (log intensity, higher = more binding, comparable within an allelic series)","10.9 upbm affinity estimate (log intensity, higher = more binding, comparable within an allelic series)","11 upbm affinity estimate (log intensity, higher = more binding, comparable within an allelic series)"
GTATCAGA,"11.1 upbm affinity estimate (log intensity, higher = more binding, comparable within an allelic series)","10.3 upbm affinity estimate (log intensity, higher = more binding, comparable within an allelic series)","11.1 upbm affinity estimate (log intensity, higher = more binding, comparable within an allelic series)","9.63 upbm affinity estimate (log intensity, higher = more binding, comparable within an allelic series)","10.6 upbm affinity estimate (log intensity, higher = more binding, comparable within an allelic series)","10.9 upbm affinity estimate (log intensity, higher = more binding, comparable within an allelic series)","10.2 upbm affinity estimate (log intensity, higher = more binding, comparable within an allelic series)","11.1 upbm affinity estimate (log intensity, higher = more binding, comparable within an allelic series)","11.1 upbm affinity estimate (log intensity, higher = more binding, comparable within an allelic series)","11.1 upbm affinity estimate (log intensity, higher = more binding, comparable within an allelic series)","10.9 upbm affinity estimate (log intensity, higher = more binding, comparable within an allelic series)","10.9 upbm affinity estimate (log intensity, higher = more binding, comparable within an allelic series)","10.8 upbm affinity estimate (log intensity, higher = more binding, comparable within an allelic series)"
CGTATCAC,"11.2 upbm affinity estimate (log intensity, higher = more binding, comparable within an allelic series)","10.3 upbm affinity estimate (log intensity, higher = more binding, comparable within an allelic series)","11.3 upbm affinity estimate (log intensity, higher = more binding, comparable within an allelic series)","9.61 upbm affinity estimate (log intensity, higher = more binding, comparable within an allelic series)","10.6 upbm affinity estimate (log intensity, higher = more binding, comparable within an allelic series)","11 upbm affinity estimate (log intensity, higher = more binding, comparable within an allelic series)","10.4 upbm affinity estimate (log intensity, higher = more binding, comparable within an allelic series)","11.3 upbm affinity estimate (log intensity, higher = more binding, comparable within an allelic series)","11.3 upbm affinity estimate (log intensity, higher = more binding, comparable within an allelic series)","11.2 upbm affinity estimate (log intensity, higher = more binding, comparable within an allelic series)","11 upbm affinity estimate (log intensity, higher = more binding, comparable within an allelic series)","11 upbm affinity estimate (log intensity, higher = more binding, comparable within an allelic series)","11.1 upbm affinity estimate (log intensity, higher = more binding, comparable within an allelic series)"
CGCCCACC,"9.03 upbm affinity estimate (log intensity, higher = more binding, comparable within an allelic series)","9.02 upbm affinity estimate (log intensity, higher = more binding, comparable within an allelic series)","9.04 upbm affinity estimate (log intensity, higher = more binding, comparable within an allelic series)","9.15 upbm affinity estimate (log intensity, higher = more binding, comparable within an allelic series)","9.04 upbm affinity estimate (log intensity, higher = more binding, comparable within an allelic series)","9.02 upbm affinity estimate (log intensity, higher = more binding, comparable within an allelic series)","9.17 upbm affinity estimate (log intensity, higher = more binding, comparable within an allelic series)","9.11 upbm affinity estimate (log intensity, higher = more binding, comparable within an allelic series)","9.21 upbm affinity estimate (log intensity, higher = more binding, comparable within an allelic series)","9.07 upbm affinity estimate (log intensity, higher = more binding, comparable within an allelic series)","9.06 upbm affinity estimate (log intensity, higher = more binding, comparable within an allelic series)","9.1 upbm affinity estimate (log intensity, higher = more binding, comparable within an allelic series)","9.03 upbm affinity estimate (log intensity, higher = more binding, comparable within an allelic series)"
CAGGACCG,"9.24 upbm affinity estimate (log intensity, higher = more binding, comparable within an allelic series)","9.05 upbm affinity estimate (log intensity, higher = more binding, comparable within an allelic series)","9.24 upbm affinity estimate (log intensity, higher = more binding, comparable within an allelic series)","9.18 upbm affinity estimate (log intensity, higher = more binding, comparable within an allelic series)","9.01 upbm affinity estimate (log intensity, higher = more binding, comparable within an allelic series)","9.2 upbm affinity estimate (log intensity, higher = more binding, comparable within an allelic series)","9.14 upbm affinity estimate (log intensity, higher = more binding, comparable within an allelic series)","9.28 upbm affinity estimate (log intensity, higher = more binding, comparable within an allelic series)","9.23 upbm affinity estimate (log intensity, higher = more binding, comparable within an allelic series)","9.16 upbm affinity estimate (log intensity, higher = more binding, comparable within an allelic series)","9.19 upbm affinity estimate (log intensity, higher = more binding, comparable within an allelic series)","9.17 upbm affinity estimate (log intensity, higher = more binding, comparable within an allelic series)","9.13 upbm affinity estimate (log intensity, higher = more binding, comparable within an allelic series)"
GATCCGGA,"10.4 upbm affinity estimate (log intensity, higher = more binding, comparable within an allelic series)","9.71 upbm affinity estimate (log intensity, higher = more binding, comparable within an allelic series)","10.2 upbm affinity estimate (log intensity, higher = more binding, comparable within an allelic series)","9.25 upbm affinity estimate (log intensity, higher = more binding, comparable within an allelic series)",,,"9.87 upbm affinity estimate (log intensity, higher = more binding, comparable within an allelic series)","10.4 upbm affinity estimate (log intensity, higher = more binding, comparable within an allelic series)","10.7 upbm affinity estimate (log intensity, higher = more binding, comparable within an allelic series)","10.3 upbm affinity estimate (log intensity, higher = more binding, comparable within an allelic series)","10.3 upbm affinity estimate (log intensity, higher = more binding, comparable within an allelic series)","10.4 upbm affinity estimate (log intensity, higher = more binding, comparable within an allelic series)","10.2 upbm affinity estimate (log intensity, higher = more binding, comparable within an allelic series)"
